Screening data: PubChem BioAssay, The Scripps Research Institute Molecular Screening Center
Most compounds without a hit are left out; they make up all but 0.9% or so of the library.
SRC1 TRFRET art: counter-screen for PPARgamma SRC-1 recruitment agonists: TR-FRET artefact; TR-FRET detection artefact counter-screen, emission ratio; stronger effect = higher value; hit rate 0.34% among 99,000; TR-FRET ratio at 8 µM; in the data active = TR-FRET ratio above about 2300
TR-FRET SRC-2 ct: TR-FRET artefact, counter-screen to PPARgamma/SRC-2 agonist assay. AID 1049. TR-FRET ratio at 8 µM. stronger effect = higher value. hit rate 0.4% among 200,000; in the data active = TR-FRET ratio above about 2000
PPARg SRC-3 ag: agonists of human PPARgamma SRC-3 coactivator recruitment. P37231. biochemical PPARgamma/SRC-3 coactivator recruitment assay. activation, % at 8 µM. hit rate 0.26% among 200,000. AID 731; in the data active = activation above about 23%
PPARg SRC-2 ag: promotes SRC-2 coactivator recruitment by human PPARgamma; P37231; PPARgamma LBD-SRC-2 recruitment, biochemical; activation, % at 8 µM; hit rate 0.34% among 200,000
PPARg SRC-1 ag: promotes SRC-1 coactivator recruitment by human PPARgamma; P37231; hit rate 0.41% among 200,000; PPARgamma-SRC-1 coactivator recruitment biochemical assay; activation, % at 8 µM; in the data active = activation above about 19%
SRC3 TRFRET art: counter-screen for PPARgamma SRC-3 recruitment agonists: TR-FRET artefact. hit rate 0.39% among 99,000. PPARgamma/SRC-3 format; stronger effect = higher value. TR-FRET ratio at 8 µM; in the data active = TR-FRET ratio above about 2000
PPARg SRC2 ag: human PPARgamma SRC-2 recruitment agonism, confirmation. hit rate 52% among 790. biochemical SRC-2 recruitment by PPARgamma. activation, % at 8 µM. AID 1297. shares compounds with PPARg SRC-3 ag
PPARg SRC1 ag: human PPARgamma SRC-1 recruitment agonism, confirmation. shares compounds with PPARg SRC-3 ag. PPARgamma–SRC-1 coactivator recruitment biochemical assay. activation, % at 8 µM. hit rate 43% among 790; in the data active = activation above about 20%
PPARg SRC3 conf: confirmation of agonists of SRC-3 recruitment by human PPARgamma; activation, % at 8 µM; hit rate 29% among 790; biochemical PPARgamma-SRC-3 coactivator recruitment, agonist mode; AID 1301; shares compounds with PPARg SRC-3 ag; in the data active = activation above about 24%
Target sequence (P37231 whole entry, looked up): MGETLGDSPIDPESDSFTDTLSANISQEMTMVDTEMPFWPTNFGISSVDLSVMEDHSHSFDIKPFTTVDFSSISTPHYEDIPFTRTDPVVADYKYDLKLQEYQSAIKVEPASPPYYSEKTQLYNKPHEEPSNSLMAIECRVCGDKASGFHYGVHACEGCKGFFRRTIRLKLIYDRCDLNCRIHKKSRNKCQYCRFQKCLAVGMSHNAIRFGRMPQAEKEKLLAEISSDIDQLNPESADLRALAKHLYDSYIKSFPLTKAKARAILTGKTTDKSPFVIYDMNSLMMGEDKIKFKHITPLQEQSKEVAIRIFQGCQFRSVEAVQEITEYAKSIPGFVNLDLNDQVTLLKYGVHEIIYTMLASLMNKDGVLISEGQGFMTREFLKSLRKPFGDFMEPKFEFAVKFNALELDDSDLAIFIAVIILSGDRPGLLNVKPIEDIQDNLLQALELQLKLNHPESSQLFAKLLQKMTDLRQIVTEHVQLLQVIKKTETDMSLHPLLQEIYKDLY
Target sequence (Q9Y6Q9 whole entry, looked up): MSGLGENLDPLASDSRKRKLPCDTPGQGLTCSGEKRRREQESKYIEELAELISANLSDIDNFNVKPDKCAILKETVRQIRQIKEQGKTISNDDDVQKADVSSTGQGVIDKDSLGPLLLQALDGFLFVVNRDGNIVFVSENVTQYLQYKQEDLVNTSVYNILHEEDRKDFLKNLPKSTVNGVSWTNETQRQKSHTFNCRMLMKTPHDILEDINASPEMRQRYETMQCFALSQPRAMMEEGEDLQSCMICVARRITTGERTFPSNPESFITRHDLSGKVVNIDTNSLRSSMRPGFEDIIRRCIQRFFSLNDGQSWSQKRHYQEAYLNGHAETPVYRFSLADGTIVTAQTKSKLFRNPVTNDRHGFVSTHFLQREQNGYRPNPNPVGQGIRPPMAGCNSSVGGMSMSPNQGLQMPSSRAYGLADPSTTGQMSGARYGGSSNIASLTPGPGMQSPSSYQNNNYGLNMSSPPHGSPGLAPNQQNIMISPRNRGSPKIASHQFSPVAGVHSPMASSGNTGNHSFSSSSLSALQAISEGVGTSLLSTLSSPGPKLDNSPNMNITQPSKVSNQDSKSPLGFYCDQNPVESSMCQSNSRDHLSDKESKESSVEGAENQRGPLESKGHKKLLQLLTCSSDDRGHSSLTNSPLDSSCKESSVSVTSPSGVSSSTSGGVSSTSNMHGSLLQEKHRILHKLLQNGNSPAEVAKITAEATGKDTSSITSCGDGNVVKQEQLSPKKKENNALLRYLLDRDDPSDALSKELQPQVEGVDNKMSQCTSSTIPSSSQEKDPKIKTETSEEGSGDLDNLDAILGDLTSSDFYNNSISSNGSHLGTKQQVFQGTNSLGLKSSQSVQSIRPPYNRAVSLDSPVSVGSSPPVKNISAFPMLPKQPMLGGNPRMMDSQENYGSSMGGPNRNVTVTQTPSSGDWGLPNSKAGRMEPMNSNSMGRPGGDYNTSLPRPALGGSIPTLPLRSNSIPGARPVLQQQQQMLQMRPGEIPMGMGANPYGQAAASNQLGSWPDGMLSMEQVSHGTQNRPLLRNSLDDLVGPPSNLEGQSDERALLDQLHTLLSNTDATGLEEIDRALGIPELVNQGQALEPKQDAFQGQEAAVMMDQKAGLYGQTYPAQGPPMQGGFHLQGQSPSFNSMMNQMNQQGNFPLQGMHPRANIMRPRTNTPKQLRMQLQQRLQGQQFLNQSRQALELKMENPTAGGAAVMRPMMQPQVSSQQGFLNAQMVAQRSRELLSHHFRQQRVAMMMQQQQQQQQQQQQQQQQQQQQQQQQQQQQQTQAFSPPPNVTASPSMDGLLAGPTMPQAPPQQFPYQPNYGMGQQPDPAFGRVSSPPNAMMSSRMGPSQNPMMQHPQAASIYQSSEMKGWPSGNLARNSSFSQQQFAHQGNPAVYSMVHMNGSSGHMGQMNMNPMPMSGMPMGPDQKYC
A number is an active result. Cut-off read from the data, not from the text of the source, unless noted: active = activation above about 22%; inactive = the rest.

What do the screens show for `COc1ccc(OC)c(NC(=O)COC(=O)/C=C/c2ccc(Cl)cc2)c1`?
SRC1 TRFRET art: inactive; TR-FRET SRC-2 ct: inactive; PPARg SRC-3 ag: inactive; PPARg SRC-2 ag: inactive; PPARg SRC-1 ag: inactive; SRC3 TRFRET art: inactive

How did Cc1ccc(NC(=O)CN2C(=O)N/C(=C/c3cc(C)n(-c4ccc(C(=O)O)cc4)c3C)C2=O)cc1 do in these assays?
SRC1 TRFRET art: inactive; TR-FRET SRC-2 ct: inactive; PPARg SRC-3 ag: inactive; PPARg SRC-2 ag: inactive; PPARg SRC-1 ag: inactive; SRC3 TRFRET art: inactive

How did Cc1cccc(-c2ccc(C=Nc3c(C)n(C)n(-c4ccccc4)c3=O)o2)c1 do in these assays?
TR-FRET SRC-2 ct: 1999; PPARg SRC-3 ag: 38.7; PPARg SRC-2 ag: 30.0; PPARg SRC-1 ag: 22.7; PPARg SRC2 ag: inactive; PPARg SRC1 ag: inactive; PPARg SRC3 conf: inactive

How did Cc1nn(-c2ccccn2)c2c1-c1nc(N)ncc1CC2 do in these assays?
TR-FRET SRC-2 ct: inactive; PPARg SRC-3 ag: inactive; PPARg SRC-2 ag: inactive; PPARg SRC-1 ag: inactive

Results for C/C(N)=C(/C#N)C(=O)CSc1nc2ccccc2c(=O)n1-c1ccc(C)c(Cl)c1 ?
SRC1 TRFRET art: inactive; TR-FRET SRC-2 ct: inactive; PPARg SRC-3 ag: inactive; PPARg SRC-2 ag: inactive; PPARg SRC-1 ag: inactive; SRC3 TRFRET art: inactive

How did CC1(C)Cc2c(C#N)c(SCc3ccccc3)nc(N3CCOCC3)c2CO1 do in these assays?
TR-FRET SRC-2 ct: inactive; PPARg SRC-3 ag: inactive; PPARg SRC-2 ag: inactive; PPARg SRC-1 ag: inactive

How did COc1ccc(CC(=O)Nc2ccc(-c3nc4cc(C)ccc4o3)c(O)c2)cc1OC do in these assays?
TR-FRET SRC-2 ct: inactive; PPARg SRC-3 ag: inactive; PPARg SRC-2 ag: inactive; PPARg SRC-1 ag: 43; PPARg SRC2 ag: 41; PPARg SRC1 ag: 28; PPARg SRC3 conf: 25

Results for COc1ccc2cc(C#N)c(SCC(=O)NNC(=O)Cc3ccccc3)nc2c1 ?
TR-FRET SRC-2 ct: 2781; PPARg SRC-3 ag: inactive; PPARg SRC-2 ag: 49; PPARg SRC-1 ag: 32; PPARg SRC2 ag: 54; PPARg SRC1 ag: 42; PPARg SRC3 conf: 37

Results for CCn1c(=O)cc(SCC(=O)N2CCOCC2)c2ccccc21 ?
TR-FRET SRC-2 ct: 2862; PPARg SRC-3 ag: 81.8; PPARg SRC-2 ag: 54.7; PPARg SRC-1 ag: 45.3; PPARg SRC2 ag: 34.5; PPARg SRC1 ag: 22.0; PPARg SRC3 conf: inactive

Results for CC(C)Nc1nc(NC(C)C)nc(SCC(N)=O)n1 ?
SRC1 TRFRET art: inactive; TR-FRET SRC-2 ct: inactive; PPARg SRC-3 ag: inactive; PPARg SRC-2 ag: inactive; PPARg SRC-1 ag: inactive; SRC3 TRFRET art: inactive

Results for Cn1c(C(=O)NCCCN2CCOCC2)cc2c(=O)n(C)c3ccccc3c21 ?
TR-FRET SRC-2 ct: inactive; PPARg SRC-3 ag: inactive; PPARg SRC-2 ag: inactive; PPARg SRC-1 ag: inactive

Results for COc1cc(C#N)c(N=C(SCC#N)N2CCOCC2)cc1OC ?
SRC1 TRFRET art: inactive; TR-FRET SRC-2 ct: inactive; PPARg SRC-3 ag: inactive; PPARg SRC-2 ag: inactive; PPARg SRC-1 ag: inactive; SRC3 TRFRET art: inactive

How did CCc1cc2ccc(C)cc2nc1SCC(=O)Nc1cc(C)on1 do in these assays?
SRC1 TRFRET art: inactive; TR-FRET SRC-2 ct: inactive; PPARg SRC-3 ag: inactive; PPARg SRC-2 ag: inactive; PPARg SRC-1 ag: inactive; SRC3 TRFRET art: inactive

Results for C=CCn1c(NC(=O)c2ccc(Br)o2)c(S(=O)(=O)c2ccccc2)c2nc3ccccc3nc21 ?
TR-FRET SRC-2 ct: inactive; PPARg SRC-3 ag: 27; PPARg SRC-2 ag: inactive; PPARg SRC-1 ag: 34; PPARg SRC2 ag: inactive; PPARg SRC1 ag: inactive; PPARg SRC3 conf: inactive

Results for CCn1c(=O)cc(SCC(=O)Nc2ccc3c(c2)OCO3)c2ccccc21 ?
TR-FRET SRC-2 ct: 2330; PPARg SRC-3 ag: 32; PPARg SRC-2 ag: 47; PPARg SRC-1 ag: 24; PPARg SRC2 ag: 44; PPARg SRC1 ag: 32; PPARg SRC3 conf: 29

What do the screens show for `COc1ccc(CNC(=O)CSc2nnc3c(Cl)cc(C(F)(F)F)cn23)cc1OC`?
SRC1 TRFRET art: inactive; TR-FRET SRC-2 ct: inactive; PPARg SRC-3 ag: inactive; PPARg SRC-2 ag: inactive; PPARg SRC-1 ag: inactive; SRC3 TRFRET art: inactive

How did Cc1ccc(C2C3=C(CCCC3=O)N=C3c4ccccc4C(=O)C32)cc1 (stereo not given) do in these assays?
SRC1 TRFRET art: inactive; TR-FRET SRC-2 ct: inactive; PPARg SRC-3 ag: inactive; PPARg SRC-2 ag: inactive; PPARg SRC-1 ag: inactive; SRC3 TRFRET art: inactive

Results for COc1cccc(C2C(C(=O)c3cc4ccccc4o3)=C(O)C(=O)N2c2cc(C)on2)c1OC (stereo not given) ?
TR-FRET SRC-2 ct: 2593; PPARg SRC-3 ag: 69; PPARg SRC-2 ag: 45; PPARg SRC-1 ag: 50; PPARg SRC2 ag: 36; PPARg SRC1 ag: 28; PPARg SRC3 conf: 25

What do the screens show for `CCN1CCCC1CNC(=O)CSc1cc(=O)n(CC)c2ccccc12` (stereo not given)?
TR-FRET SRC-2 ct: 2187; PPARg SRC-3 ag: 41.5; PPARg SRC-2 ag: 25.6; PPARg SRC-1 ag: 23.1; PPARg SRC2 ag: 26.6; PPARg SRC1 ag: inactive; PPARg SRC3 conf: inactive

Results for Cc1cc2cc(CNC(=O)c3cc4ccccc4o3)ccc2n1C ?
TR-FRET SRC-2 ct: 2988; PPARg SRC-3 ag: 32; PPARg SRC-2 ag: inactive; PPARg SRC-1 ag: 22; PPARg SRC2 ag: 41; PPARg SRC1 ag: 32; PPARg SRC3 conf: inactive

Results for COC(=O)c1sccc1NC(=O)Nc1ccc(Cl)c(Cl)c1 ?
TR-FRET SRC-2 ct: inactive; PPARg SRC-3 ag: inactive; PPARg SRC-2 ag: 23.4; PPARg SRC-1 ag: 19.4; PPARg SRC2 ag: inactive; PPARg SRC1 ag: inactive; PPARg SRC3 conf: inactive

How did Cc1c(NC(=O)CCCCCN2C(=O)c3ccccc3C2=O)c(=O)n(-c2ccccc2)n1C do in these assays?
SRC1 TRFRET art: inactive; TR-FRET SRC-2 ct: inactive; PPARg SRC-3 ag: inactive; PPARg SRC-2 ag: inactive; PPARg SRC-1 ag: inactive; SRC3 TRFRET art: inactive

How did S=c1nc[nH]c2c1[nH]c1ccccc12 do in these assays?
TR-FRET SRC-2 ct: 2670; PPARg SRC-3 ag: 48; PPARg SRC-2 ag: 38; PPARg SRC-1 ag: 29; PPARg SRC2 ag: inactive; PPARg SRC1 ag: inactive; PPARg SRC3 conf: inactive

Results for Cc1ccc(Cl)cc1-c1ccc(C=Nc2ccc(N3CCOCC3)cc2)o1 ?
SRC1 TRFRET art: 2713; TR-FRET SRC-2 ct: 2256; PPARg SRC-3 ag: 27.0; PPARg SRC-2 ag: 37.0; PPARg SRC-1 ag: 32.8; SRC3 TRFRET art: 2494; PPARg SRC2 ag: 47.3; PPARg SRC1 ag: 34.2; PPARg SRC3 conf: 27.8

What do the screens show for `COc1ccc(C(NC(=O)/C=C/c2ccco2)c2ccc(OC)c(OC)c2)cc1OC`?
SRC1 TRFRET art: inactive; TR-FRET SRC-2 ct: inactive; PPARg SRC-3 ag: inactive; PPARg SRC-2 ag: inactive; PPARg SRC-1 ag: inactive; SRC3 TRFRET art: inactive
